Hits are enriched below; roughly 2.6% of the tested compounds scored in any of these assays.
HIF-2a block: HIF-2a inhibition | AID 624352 | hit rate 0.72% among 360,000 | 786-0 RCC cells HIF-2a reporter, luciferase luminescence, overnight | inhibition, % at 18.8 µM;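 active means inhibition of the luminescence signal of 40% or more relative to plate controls, in a single-dose primary screen at 18.75 µM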
CF NFkB inh: inhibitors of cystic fibrosis induced NF-kB | KKLEB NF-kB-GFP reporter, PAF-induced, GFP fluorescence overnight | inhibition, % at 5 µM | hit rate 0.86% among 360,000;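 active means at least 50% inhibition at 5 µM, scaled per plate between neutral and stimulator controls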;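 further: PAF is a Pseudomonas aeruginosa culture filtrate used as stimulus; plate controls were PAF-stimulated DMSO wells for no effect and unstimulated DMSO wells for full effect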
Peg3 prom inh: reduces Peg3 promoter-driven luciferase expression in HeLa. HeLa PEG-Prom luciferase reporter, luminescence, overnight. inhibition, % at 20 µM. hit rate 1.7% among 360,000. AID 588405;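 active means inhibition of at least 50% at 20 µM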
KKLEB cytotox: CF airway cell cytotoxicity counter-screen | KKLEB CF airway cells viability, ATPlite luminescence, overnight; stronger effect = lower value; cells stimulated with P. aeruginosa culture filtrate | activity change (cytotoxicity), % at 5 µM | hit rate 0.36% among 360,000 | AID 602141;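 active means corrected activity change at or below -50% at 5 µM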
Shn3 inh set2: inhibitors of Schnurri-3 3'UTR reporter in osteoblasts | Clone20 osteoblast Shn3 3'UTR firefly luciferase, 24 h | inhibition, % at 12.5 µM | hit rate 0.52% among 360,000;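 active means mean inhibition of at least 75% with every replicate also reaching 75%; inconclusive means mean inhibition at least 75% but some replicate below; inactive means mean inhibition below 75%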;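 further: 0% = median of neutral control wells and 100% = pilot-screen positive control compound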
* marks the source's active call; other numbers are inactive results; ? = inconclusive; . = no result given.

SMILES	HIF-2a block	CF NFkB inh	Peg3 prom inh	KKLEB cytotox	Shn3 inh set2
Cc1ccsc1-c1nc(C(N)=O)c2[nH]c(=O)n(-c3ccc(Cl)cc3)c2n1	10	44	76*	-45	6
Cc1ccc(C(=O)NCC#N)cc1	15	10	6	-28	5
CC(C)COc1ccc(-c2nnc(-c3ccncc3)o2)cc1	-205	-21	-262	7	-27
CCNC1=C(Cl)C(=O)c2ccccc2C1=O	67*	6	-1	-11	11
CC(=NNC(=S)N1CC2CCC(CC2)C1)c1cccc(C)n1	-104	-10	-12	8	81*
CC(=O)N(C1=C(N2CCOCC2)C(=O)c2ccccc2C1=O)c1ccc(C(=O)O)cc1	64*	-4	12	0	.
Cc1cc(C(=O)c2ccc(C(C)(C)C)cc2)c(NC(=O)CCl)s1	10	26	103*	-21	22
CC(=O)Nc1ccc(NC(=O)CCCn2cnc3ccccc3c2=O)cc1	-117	11	15	0	3
Cc1nn(-c2ccc(F)cc2)c2nc(N)c(C#N)c(-c3cccs3)c12	10	14	84*	-15	4
O=C(CCCCCNc1nc(=S)[nH]c2ccccc12)N1CCN(c2ccccn2)CC1	7	-2	56*	0	56
Cc1[nH]c2ccccc2c1C(=O)CSc1nnc(C2CC2)o1	-69	-10	-48	6	-19
Cc1cc(C)c2c(=N)c3ccccc3n(CCCCCCCCn3c4ccccc4c(=N)c4c(C)cc(C)nc43)c2n1	0	-82	105*	8	84
O=C(c1cc(COc2ccc3ncccc3c2)on1)N1CCCC1	-160	13	-99	4	68
COC(=O)c1cc(=O)n(Cc2ccc3c(c2)OCO3)c(=Nc2ccc(F)cc2)s1	0	28	51*	-8	-5
Cc1cc(C)cc(-n2ccn(CC(=O)NCCc3ccccc3)c(=O)c2=O)c1	6	6	9	-5	-32
COc1ccc(/C=N/n2cnc3c([nH]c4ccc(C)cc43)c2=O)cc1CN1CCCC1	13	-8	77*	-3	-16
CC1CCCCN1S(=O)(=O)c1ccc(S(=O)(=O)N2CCN(c3ccccc3)CC2)cc1 (stereo not drawn)	9	14	59*	-14	10
COc1cc(NC(=O)c2cc3c(C)nc4ccccc4c3o2)cc(OC)c1OC	-11	-45	56*	13	17
CC1CCN(C(=O)C2CCN(c3ncnc4c3nc3n4CCCCC3)CC2)CC1	11	3	22	3	8
COc1cc(OC)c(C(=O)C=Cc2ccc(OC)c(OC)c2)c(OC)c1	37	35	16	-13	-12
CC/C(=C/c1ccccc1)c1cccc2[nH]c3c(OC)cccc3c12	-12	14	-10	-11	86*
Cc1cc(C)c2c(c1)/C(=C/C(=O)c1ccc(Br)s1)C(=O)N2	4	40	52*	-61*	50
NNc1nc2c(-c3ccc(Cl)cc3)nnn2c2ccccc12	-265	-35	-251	-2	-92
COc1cc(OC)c2nc(C)c3c(c2c1)N(c1ccc(O)cc1)CC3	22	-223	65*	7	29
c1ccc(-c2ccc(OCCCNC3CCCC3)cc2)cc1	6	5	74*	-10	-28
SMILES	HIF-2a block	CF NFkB inh	Peg3 prom inh	KKLEB cytotox	Shn3 inh set2
O=C(/C=C/c1ccccc1)NC(NC(=S)Nc1cccc(O)c1)C(Cl)(Cl)Cl (stereo not drawn)	16	21	24	-3	12
CC/C(=C(\c1ccccc1)c1ccc(OCCN(C)C)cc1)c1ccccc1	-6	26	71*	-24	25
COc1ccc(/C=C/C(=O)C(C)(C)C)cc1OC	-12	-2	83*	3	-1
COc1cc(-c2nc(C(=O)NCC3CCCO3)cc3c2[nH]c2ccccc23)cc(OC)c1OC (stereo not drawn)	-77	10	57*	3	40
O=c1c2ccccc2sc2c(CO)ccc(NCCN3CCCCC3)c12	55*	-74	88*	-2	-7
Cc1ccc(-c2nnn(CC(=O)Nc3ccc(S(=O)(=O)N4CCC(C)CC4)cc3)n2)cc1	2	-6	63*	-8	73
ClCc1nnc(-c2cc3c(s2)CCCC3)o1	-16	-4	108*	-14	0
Cc1ccccc1Nc1nc(N)nc(COC(=O)c2ccccc2)n1	-142	10	-252	-5	-76
Oc1ccc(C2C[C@H]3CC[C@@H]2C3)cc1O (stereo partly drawn)	55*	18	-41	-12	54
O=C(CSc1nn(-c2ccc(Cl)cc2)c(=S)s1)NCC1CCCO1 (stereo not drawn)	12	19	-2	-4	-3
O=C(c1c[nH]c2ccccc12)C(O)C(c1ccccc1)N1CCOCC1 (stereo not drawn)	3	11	0	-9	-3
COc1ccc(NC(=O)C2Cc3c(-c4cccc(C(C)=O)c4)ccnc3O2)cc1OC (stereo not drawn)	-2	-104	25	13	91*
Nc1ccc(OC(=O)Nc2ccc(O)cc2)cc1	77*	2	14	1	14
Oc1cccc(C(O)CNCc2ccc(-c3ccccc3)cc2)c1 (stereo not drawn)	-7	10	41	-9	-18
O=C(Nc1nc2ccccc2[nH]1)c1ccc([N+](=O)[O-])cc1	-294	-8	-221	-29	-43
CC(=O)Nc1ccc(C(=O)CCl)cc1	-12	1	34	-12	2
Cc1nc2ccccc2c2oc(C(=O)Nc3ccc(C(C)C)cc3)cc12	2	13	-4	-9	25
Cc1c(C(=O)Nc2cccc(Cl)c2)oc2ccc(S(=O)(=O)N3CCC4(CC3)OCCO4)cc12	-10	-7	58*	-25	83
Cc1cc(C)c(S(=O)(=O)/N=C2/C=C(SCC(=O)O)C(=O)c3ccccc32)cc1C	2	56*	2	-4	22
Cc1cccc(CNC(=O)CCn2ccc3cc(S(=O)(=O)N4CCCC4)ccc32)c1	11	-8	16	3	19
S=C(NCCCN1CCOCC1)N1CCN(c2nc(-c3ccc(Cl)cc3)cs2)CC1	6	27	75*	-12	1
CC(=O)C1=C(C)NC(SCC(=O)c2cc(Cl)ccc2Cl)=C(C#N)C1c1ccco1 (stereo not drawn)	-3	8	27	-15	81*
O=C(NC(CO)C(=O)OCc1ccccc1)OCc1ccccc1 (stereo not drawn)	10	8	-3	6	0
Cc1nc(N2CCN(c3ccccn3)CC2)c2c(C)c(C(=O)N3CCN(c4ccccc4F)CC3)sc2n1	12	12	72*	-17	-2
COc1ccc(NC(=O)Nc2nnc([C@@H]3C[C@H](O)[C@@H](CO)O3)s2)cc1	13	-30	-11	3	-8
